# In PubChem BioAssay (Tox21):
# Records with an inconclusive call do not appear. Where a call stands in place of a potency, no number is given. Active and inactive are the calls of the source. Calls come from the whole dose curve; as a rule, active = well fitted cell-killing curve with a large enough effect in the repeat runs; inconclusive = weak or mixed curves, or effect the other way; inactive = flat fitted curve, though single readings scatter.
# Experiment: qHTS RealTime-Glo MT Cell Viability Assay in HepG2 cells - 40 hour (AID 1224870); note: nearly all actives have a fitted effect of over 50% in size
# Settings: RealTime-Glo luminescence; series mostly up to 76.8 µM
# Excerpt: National Center for Advancing Translational Sciences [NCATS]
# NIH Chemical Genomics Center [NCGC]
# U.S. Environmental Protection Agency [EPA]
# National Institutes of Environmental Health Sciences [NIEHS]
# National Toxicology Program [NTP]
# U.S. Food and Drug Administration [FDA]
# Measure of cell viability is critical in the cell-base assay. Analysis of cell viability is necessary for the characterization of cell responses to cytotoxic drugs and environmental stress. A RealTime-Glo MT Cell Viability Assay to monitor cell viability in real time of continues cell culture during 40 hours of compound treatment was used to screen Tox21 10K library compounds in HepG2 cells. The RealTime-Glo MT Cell Viability Assay is a nonlytic, homogeneous, bioluminescent method to measure cell viability in real time using a simple, plate-based method. The assay involves adding NanoLuc luciferase and a cell-permeant prosubstrate to cells in culture. Viable cells reduce the proprietary prosubstrate to generate a substrate for NanoLuc luciferase. This substrate diffuses from cells into the surrounding culture medium, where it is rapidly used by the NanoLuc Enzyme to produce a luminescent signal. The signal correlates with the number of viable cells, making the assay well suited for cytotoxicity studies.
# Tox21 Assay Protocol Summary:
# The mixture of HepG2 cell suspension and reagents were dispensed at 600cells/6 ul/well in 1536-well tissue culture treated black solid bottom plates using a Multidrop dispenser. After the assay plates were incubated at a 37 C/5% CO2 incubator for 5 hours, 23 nL of compounds dissolved in DMSO, positive and negative controls was transferred to the assay plate by a pintool work station. The plates were incubated at 37 C for 40 hours. The luminescence intensity were measured at 0h, 8h, 16h, 24h, 32h and 40h time points using ViewLux plate reader during compound treatment.
# Potency is the fitted concentration of half-maximal effect.
Compound,Potency,"activity change, negative = cytotoxic"
FC(F)(F)c1cccc(Cl)c1,inactive,
CCO[Si](OCC)(OCC)OCC,inactive,
Cc1cc(-n2nc3ccc(Cl)cc3n2)c(O)c(C(C)(C)C)c1,inactive,
O=C1CCc2cc(OCCCCc3nnnn3C3CCCCC3)ccc2N1,inactive,
O=C(/C=C/c1ccccc1)OC/C=C/c1ccccc1,inactive,
Cc1c(C)c([N+](=O)[O-])c(C(C)(C)C)c([N+](=O)[O-])c1C,inactive,
CCOC(=O)c1ccc(C2CCC(NC[C@H](O)COc3ccc(O)c(NS(C)(=O)=O)c3)CC2)cc1 (stereo not given in full),50.7 µM (active),
CCCCOC(=O)CC,inactive,
ClCCl,inactive,
Oc1cc(Cl)cc(Cl)c1Cl,inactive,
C#C[C@]1(OC(C)=O)CC[C@H]2[C@@H]3CCC4=C[C@@H](OC(C)=O)CC[C@@H]4[C@H]3CC[C@@]21C,inactive,
CCCCC(CC)CN1CN(CC(CC)CCCC)CC(C)(N)C1 (stereo not given),21.3 µM (active),
O=[N+]([O-])c1ccc(F)c(Cl)c1,inactive,
Cc1c(C)c2c(c(C)c1OC(=O)c1cccnc1)CC[C@@](C)(CCC[C@H](C)CCC[C@H](C)CCCC(C)C)O2,inactive,
OCC(F)(F)F,inactive,
O=C(O)CCN(C1(C(=O)NO)CCCC1)S(=O)(=O)c1ccc(Oc2ccc(F)cc2)cc1,inactive,
c1ccc(SSc2ccccc2)cc1,inactive,
Cc1cc(-c2ccc(N=Nc3cc(S(=O)(=O)O)c4ccccc4c3N)c(C)c2)ccc1N=Nc1cc(S(=O)(=O)O)c2ccccc2c1N,inactive,
CN1CCCCC1CCN1c2ccccc2Sc2ccc(S(C)=O)cc21 (stereo not given),inactive,
CC1=Nc2ccccc2C1(C)C,inactive,

Compound,Potency,"activity change, negative = cytotoxic"
COc1cc(C)ccc1O,inactive,
O=C(O)c1cc(-c2ccc(F)cc2F)ccc1O,inactive,
CCC(COC(=O)CCS)(COC(=O)CCS)COC(=O)CCS,inactive,
CN(C)Cc1ccccc1O,inactive,
COc1cc(/C=C/c2ccccc2)oc(=O)c1,inactive,
O=[N+]([O-])c1cccc(C(F)(F)F)c1,inactive,
O=C(O)CN(CCN(CC(=O)O)CC(=O)O)CC(=O)O,,12.4% [at 2.72 µM] (inactive)
O=C(O)[C@H](O)[C@@H](O)[C@H](O[C@@H]1O[C@H](CO)[C@H](O)[C@H](O)[C@H]1O)[C@H](O)CO,inactive,
CC(C)(C)c1ccc(C(O)CCCN2CCC(C(O)(c3ccccc3)c3ccccc3)CC2)cc1 (stereo not given),4.77 µM (active),
O=C(/C=C/c1ccc(O)c(O)c1)O[C@@H](C(=O)O)[C@@H](OC(=O)/C=C/c1ccc(O)c(O)c1)C(=O)O,inactive,
CCOC(=O)NNc1ccc(N(CC)CC(C)O)nn1 (stereo not given),inactive,
C=C(C)c1cccc(C(=C)C)c1,inactive,
O=c1[nH]c(=O)n([C@H]2C[C@H](O)[C@@H](CO)O2)cc1F,inactive,
C=CC(=O)OCCOC(=O)C=C,inactive,
O=C(O)Cc1ccc2c(c1)C(=O)c1ccccc1CO2,inactive,
CCOc1ccc2ccccc2c1C(=O)N[C@@H]1C(=O)N2[C@@H]1SC(C)(C)[C@@H]2C(=O)O,inactive,
C[C@@H](O)[C@H](N)C(=O)O,,-3.3% [at 15.8 µM] (inactive)
CC(C(=O)O)c1ccc2c(c1)[nH]c1ccc(Cl)cc12 (stereo not given),inactive,
CCN(CC)c1ccc2c(-c3ccc(S(=O)(=O)O)cc3S(=O)(=O)[O-])c3ccc(=[N+](CC)CC)cc-3oc2c1,inactive,
CC(CCc1ccccc1)NCC(O)c1ccc(O)c(C(N)=O)c1 (stereo not given),inactive,
